Results reported in PubChem BioAssay (NCI).
About 83,000 compounds went through this panel and 20% of them were active in at least one assay; those are over-represented in the sample as a whole.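 A percent growth of 40 corresponds to 60% growth inhibition; 0 means no net growth; -100 means all cells died. Active threshold: below 10.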 The source made the active and inactive calls.

Tests used:
Assay in all cases: NCI-60 one-dose screen, 48 h (100 = growth as untreated, 0 = no growth, -100 = all killed)
BT-549 breast = conditions: 10 µM unless noted
MDA-MB-435 melanoma = conditions: 10 µM unless noted
SW-620 colon = conditions: 10 µM unless noted
MCF7 breast = conditions: 10 µM
HCT-116 colon = conditions: 10 µM unless noted
HCC-2998 colon = conditions: 10 µM unless noted
KM12 colon = conditions: 10 µM unless noted

Measured: growth

COc1ccc(-c2nc(-c3ccccc3)c(-c3ccccc3)[nH]2)cc1OC1CCCCC1
inactive: BT-549 breast 118% | MDA-MB-435 melanoma 84.8% | SW-620 colon 88.8% | MCF7 breast 73.6% | HCT-116 colon 88.4% | HCC-2998 colon 90.8% | KM12 colon 89.3%

Nc1nonc1-n1nncc1-c1cccnc1
inactive: BT-549 breast 105% | MDA-MB-435 melanoma 102% | SW-620 colon 111% | MCF7 breast 93.4% | HCT-116 colon 106% | HCC-2998 colon 112% | KM12 colon 105%

Clc1ccc(COc2ccc(Nc3ncnc4onc(-c5ccccc5)c34)cc2)cc1
inactive: BT-549 breast 89.1% | MDA-MB-435 melanoma 73.1% | SW-620 colon 68.1% | MCF7 breast 75.9% | HCT-116 colon 72.1% | HCC-2998 colon 106% | KM12 colon 88.9%

CC(=O)c1ccc(NC(=O)Nc2ccc(S(=O)(=O)Nc3ccc(Cl)nn3)cc2)cc1
inactive: BT-549 breast 107% | MDA-MB-435 melanoma 107% | SW-620 colon 104% | MCF7 breast 99.1% | HCT-116 colon 105% | HCC-2998 colon 107% | KM12 colon 103%

O=C1/C(=C/c2ccc(O)cc2)COc2ccc(O)cc21
inactive: BT-549 breast 106% | MDA-MB-435 melanoma 94.8% | SW-620 colon 87.2% | MCF7 breast 51.6% | HCT-116 colon 86.1% | HCC-2998 colon 108% | KM12 colon 64.7%

O=Cc1cc2ccccc2nc1Nc1nccs1
inactive: BT-549 breast 88.9% | MDA-MB-435 melanoma 81.4% | SW-620 colon 27.5% | MCF7 breast 13.2% | HCT-116 colon 54.3% | HCC-2998 colon 87.6% | KM12 colon 56.2%

COc1ccc(CN2CCCC(C(=O)c3ccc(C(F)(F)F)cc3)C2)c(O)c1 (stereo not given)
active: MDA-MB-435 melanoma -48.9%
inactive: BT-549 breast 25.7% | SW-620 colon 13.4% | MCF7 breast 10.9% | HCT-116 colon 15.9% | HCC-2998 colon 31.8% | KM12 colon 18.5%

OC(c1ccccc1)c1nnc(SCc2ccccc2)n1Cc1ccccc1 (stereo not given)
inactive: BT-549 breast 88.4% | MDA-MB-435 melanoma 97.8% | SW-620 colon 105% | MCF7 breast 92.9% | HCT-116 colon 92.2% | HCC-2998 colon 111% | KM12 colon 108%

CCN1C(=O)N(CC)C2C1NN=c1s/c(=C3\C(=O)N(C(C)C)c4ccccc43)c(=O)n12 (stereo not given)
active: BT-549 breast 6.02% | MDA-MB-435 melanoma -12.1%
inactive: SW-620 colon 27.1% | MCF7 breast 20.5% | HCT-116 colon 10.1% | HCC-2998 colon 20.3% | KM12 colon 15.3%

COC(=O)c1c2c(c(C)[n+]([O-])c1C)C(=O)C(NCc1ccc(Br)cc1)=CC2=O
active: MDA-MB-435 melanoma -77.4% | SW-620 colon 5.24% | MCF7 breast -20.1% | HCT-116 colon 1.37%
inactive: BT-549 breast 62.3% | HCC-2998 colon 14.4% | KM12 colon 15.2%

Cc1ccc2c(n1)C(=O)C(Oc1ccc(Br)cc1)=CC2=O
inactive: BT-549 breast 86.5% | MDA-MB-435 melanoma 101% | SW-620 colon 94% | MCF7 breast 85.6% | HCT-116 colon 87.3% | HCC-2998 colon 101% | KM12 colon 102%

O=C(Nc1ccc(C23CC4CC(CC(c5ccccc5)(C4)C2)C3)cc1)c1cccs1
inactive: BT-549 breast 68.9% | MDA-MB-435 melanoma 44.9% | SW-620 colon 82% | MCF7 breast 67.3% | HCT-116 colon 60.4% | HCC-2998 colon 74.8% | KM12 colon 64.8%

Cc1cc(OC(=O)c2ccc([N+](=O)[O-])cc2)nc2[nH]c(=O)sc12
inactive: BT-549 breast 111% | MDA-MB-435 melanoma 108% | SW-620 colon 104% | MCF7 breast 90.2% | HCT-116 colon 105% | HCC-2998 colon 104% | KM12 colon 102%

COC(=O)/C(=C\c1c(C)[nH]c2ccccc12)S(=O)(=O)c1ccccc1
active: MCF7 breast 6.71% | HCC-2998 colon 5.21% | KM12 colon -13.2%
inactive: BT-549 breast 29.8% | MDA-MB-435 melanoma 13.9% | SW-620 colon 30.4% | HCT-116 colon 29.5%

COc1c2ccoc2c(/C=C/C=O)c2oc(-c3ccccc3)cc(=O)c12
inactive: BT-549 breast 41.2% | MDA-MB-435 melanoma 64.6% | SW-620 colon 10% | MCF7 breast 31.5% | HCC-2998 colon 104% | KM12 colon 91.4%
active: HCT-116 colon -56.6%

COc1cccc(/C=C/C(=O)c2c(C)nc3ccccc3c2/C=C/c2ccccc2)c1OC
inactive: BT-549 breast 29.4% | MDA-MB-435 melanoma 15.1% | SW-620 colon 13.2% | MCF7 breast 13.9% | HCC-2998 colon 41.1% | KM12 colon 26.6%
active: HCT-116 colon 4.08%

NNC(=O)CNC(=O)Nc1n[nH]c(=S)s1
inactive: BT-549 breast 116% | MDA-MB-435 melanoma 110% | SW-620 colon 102% | MCF7 breast 93.8% | HCT-116 colon 94.1% | HCC-2998 colon 106% | KM12 colon 100%

CN1C(=O)N(C)C2C1NN=c1s/c(=C\c3ccc([N+](=O)[O-])cc3)c(=O)n12 (stereo not given)
active: MDA-MB-435 melanoma 6.25%
inactive: BT-549 breast 60.5% | SW-620 colon 37.8% | MCF7 breast 26% | HCT-116 colon 37.6% | HCC-2998 colon 84.9% | KM12 colon 35.5%

Clc1ccc(Nc2scc3[n+]2CCC3)cc1
inactive: BT-549 breast 99.2% | MDA-MB-435 melanoma 97.7% | SW-620 colon 96.9% | MCF7 breast 89.6% | HCT-116 colon 96.2% | HCC-2998 colon 104% | KM12 colon 97.8%

CCCCCCc1cc2cc(-c3csc(/C=C/c4ccccc4)n3)c(=O)oc2cc1O
active: MDA-MB-435 melanoma -72.2% | SW-620 colon 1.96% | MCF7 breast 8.1% | HCC-2998 colon -25.1%
inactive: BT-549 breast 41.4% | HCT-116 colon 12% | KM12 colon 15.8%

O=c1c2cccc(F)c2sc2c(N3CCNCC3)nc3ccccc3c12
active: MDA-MB-435 melanoma 2.82% | SW-620 colon -39.8% | MCF7 breast -20.6% | HCT-116 colon 7.91% | HCC-2998 colon -6.49%
inactive: BT-549 breast 73.7% | KM12 colon 10.4%

Nc1ccc(-c2ccc(-c3ccccc3N)c3[nH]c4ccccc4c23)cc1
inactive: BT-549 breast 53.2% | SW-620 colon 29.5% | MCF7 breast 19.6% | HCT-116 colon 22.6% | HCC-2998 colon 42.1% | KM12 colon 23.6%
active: MDA-MB-435 melanoma -58.9%

CN1CCN(Cc2ccc(NC(=O)c3cncc(C#Cc4nc(N)nc5[nH]ncc45)c3)cc2C(F)(F)F)CC1
inactive: BT-549 breast 82.9% | MDA-MB-435 melanoma 81.5% | SW-620 colon 28% | MCF7 breast 69.1% | HCT-116 colon 49.1% | HCC-2998 colon 133% | KM12 colon 81.9%

CN1C(=O)N(C)C2C1NN=c1s/c(=C\c3c[nH]c4ccccc34)c(=O)n12 (stereo not given)
inactive: BT-549 breast 12.3% | MDA-MB-435 melanoma 102% | SW-620 colon 28.6% | MCF7 breast 16% | HCC-2998 colon 27.3%
active: HCT-116 colon 5.95% | KM12 colon 4.61%

COc1cccc2cc(N(C)c3nc(C)nc4ccsc34)ccc12
active: MDA-MB-435 melanoma -16.1% | HCT-116 colon -0.926% | HCC-2998 colon 7.08% | KM12 colon -1.06%
inactive: BT-549 breast 13.3% | SW-620 colon 22.3% | MCF7 breast 16.9%

COc1ccc(CCN2CCC(CN(C)Cc3cnn(-c4ccccc4)c3)CC2)cc1
inactive: BT-549 breast 32.5% | MDA-MB-435 melanoma 38.1% | SW-620 colon 26% | MCF7 breast 12.4% | HCT-116 colon 21.5% | HCC-2998 colon 21.5% | KM12 colon 22.5%

CCC(C)(C)C(=O)O[C@H]1C[C@@H](C)C=C2C=C[C@H](C)[C@H](CC[C@@H]3CC=CC(=O)O3)[C@H]21
inactive: BT-549 breast 95.9% | MDA-MB-435 melanoma 60.3% | SW-620 colon 17.7% | MCF7 breast 36.8% | HCC-2998 colon 88.8% | KM12 colon 87.5%
active: HCT-116 colon -5.88%

O=C(CSc1ccc2nnc(-c3cccc(F)c3)n2n1)Nc1ccc2c(c1)OCO2
inactive: BT-549 breast 88.3% | MDA-MB-435 melanoma 89.5% | SW-620 colon 92.8% | MCF7 breast 36.4% | HCT-116 colon 62.1% | HCC-2998 colon 109% | KM12 colon 73.5%

CC(C)CCNCC(O)Cn1c2ccccc2c2ccccc21 (stereo not given)
active: MDA-MB-435 melanoma 5.65% | MCF7 breast 8.76% | HCT-116 colon 4%
inactive: BT-549 breast 84.3% | SW-620 colon 12.5% | HCC-2998 colon 12.1% | KM12 colon 15.7%

CC1CCCCN1CCCNC(=O)c1ccc2c(c1)sc1nc(-c3ccc(F)cc3)cn12 (stereo not given)
inactive: BT-549 breast 91% | MDA-MB-435 melanoma 109% | SW-620 colon 105% | MCF7 breast 99.5% | HCT-116 colon 89.7% | HCC-2998 colon 88.7% | KM12 colon 101%

COC(=O)C1(C)CCC[C@]2(C)[C@H]3C[C@H]4C(C(C)C)=C[C@]3(CC[C@@H]12)[C@H]1[C@@H]4[C@@H](OCC#CCN2CCOCC2)CC[C@@H]1OCC#CCN1CCOCC1 (stereo not given in full)
inactive: BT-549 breast 97.7% | MDA-MB-435 melanoma 92.5% | SW-620 colon 94.7% | MCF7 breast 77.3% | HCT-116 colon 81% | HCC-2998 colon 97.4% | KM12 colon 93.2%

CC1=C(CC(=O)c2cccc([N+](=O)[O-])c2)C(=O)c2ccccc2C1=O
active: BT-549 breast 2.6% | MDA-MB-435 melanoma -56.1% | SW-620 colon -41.2% | MCF7 breast 7.59% | HCT-116 colon 9.03% | KM12 colon 7.77%
inactive: HCC-2998 colon 96.9%

O=NN(C(=O)NC1CCC(C(=O)O)CC1)C1CCC(C(=O)O)CC1 (stereo not given)
inactive: BT-549 breast 125% | MDA-MB-435 melanoma 106% | SW-620 colon 105% | MCF7 breast 93% | HCT-116 colon 104% | HCC-2998 colon 104% | KM12 colon 108%

COCCN(C(=O)Cc1cccs1)C(C(=O)NCc1ccc(OC)cc1)c1ccc(C(C)C)cc1 (stereo not given)
inactive: BT-549 breast 93.9% | MDA-MB-435 melanoma 104% | SW-620 colon 85.3% | MCF7 breast 85.4% | HCT-116 colon 68.7% | HCC-2998 colon 81.4% | KM12 colon 84.2%

COC(=O)C1=C(C)NC(C)=C(C(=O)OC)C(N2C(=O)CCC2=O)C1 (stereo not given)
inactive: BT-549 breast 79.4% | MDA-MB-435 melanoma 81.7% | SW-620 colon 44.7% | MCF7 breast 69.6% | HCT-116 colon 57.5% | HCC-2998 colon 105% | KM12 colon 94.7%
